# Results taken from PubChem BioAssay (EPA / NIEHS).
# Inconclusive results are not listed. A structure can be active in one record and inactive in another. Activity calls are given as the source filed them. The calls were made as follows, unless noted: active = hit-call score of the fitted dose curve at least 0.9, where 1 is the maximum; inactive = score below 0.9.
# How the values were obtained:
# [1] = target: Glucocorticoid receptor (Homo sapiens) (UniProt P04150); assay: ATG_GR_TRANS: Attagene TRANS-FACTORIAL HepG2 Assay for human Glucocorticoid Receptor (GR) (AID 2282978; active = hit-call score of the fitted dose curve at least 0.9, where 1 is the maximum;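 also: activators score as hits since higher reporter transcript over DMSO is fitted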); details: HepG2 Attagene TRANS GR reporter, mRNA transcription
# Chain of Glucocorticoid receptor (Homo sapiens) (P04150 whole entry, looked up, the tested form may be a part): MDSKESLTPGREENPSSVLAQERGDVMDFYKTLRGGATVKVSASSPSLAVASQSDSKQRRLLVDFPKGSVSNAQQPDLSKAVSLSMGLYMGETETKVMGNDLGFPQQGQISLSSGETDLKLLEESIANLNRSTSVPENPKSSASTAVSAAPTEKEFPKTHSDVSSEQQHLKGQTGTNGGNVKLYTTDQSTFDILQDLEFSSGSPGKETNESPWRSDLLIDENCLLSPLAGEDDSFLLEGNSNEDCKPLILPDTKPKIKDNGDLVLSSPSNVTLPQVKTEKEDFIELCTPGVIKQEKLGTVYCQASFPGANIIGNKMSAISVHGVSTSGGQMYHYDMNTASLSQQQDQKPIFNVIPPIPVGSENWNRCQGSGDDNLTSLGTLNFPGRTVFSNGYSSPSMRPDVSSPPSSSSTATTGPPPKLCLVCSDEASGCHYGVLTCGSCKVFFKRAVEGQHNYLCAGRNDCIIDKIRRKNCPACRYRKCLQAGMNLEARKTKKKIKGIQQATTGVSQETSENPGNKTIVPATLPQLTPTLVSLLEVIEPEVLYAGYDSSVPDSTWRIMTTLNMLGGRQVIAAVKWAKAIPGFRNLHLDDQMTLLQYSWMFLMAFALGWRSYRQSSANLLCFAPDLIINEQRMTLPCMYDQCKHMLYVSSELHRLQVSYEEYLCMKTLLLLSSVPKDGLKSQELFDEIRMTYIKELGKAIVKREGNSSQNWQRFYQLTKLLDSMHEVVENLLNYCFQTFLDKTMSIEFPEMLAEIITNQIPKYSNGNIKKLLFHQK
# Outline: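 Transient MRTU transfection of HepG2 (GAL4-UAS reporters, exogenous NR-GAL4 chimeras), 24 h dosing. Readout: reporter transcript via RT-PCR + capillary electrophoresis fluorescence. Positive direction vs DMSO baseline.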
# [2] = ATG_M_06_TRANS: Attagene TRANS-FACTORIAL HepG2 Assay for M06 Transcription Factor (Internal Marker) (AID 2282983; active = hit-call score of the fitted dose curve at least 0.9, where 1 is the maximum;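 as to AC50: potency for rise in reporter mRNA above DMSO baseline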); details: HepG2 Attagene TRANS M06 internal marker reporter
# Outline: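 After a 24 h chemical treatment of transfected HepG2, RNA underwent DNase I treatment, reverse transcription and reporter-specific PCR; labelled, HpaI-digested products were sized by capillary electrophoresis. Signal increase relative to DMSO defined activity.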
# [3] = ATG_M_32_TRANS: Attagene TRANS-FACTORIAL HepG2 Assay for M32 Transcription Factor (Internal Marker) (AID 2282984; active = hit-call score of the fitted dose curve at least 0.9, where 1 is the maximum;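 also: transcript level of a background control reporter unit measured by RT-PCR and capillary electrophoresis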); details: HepG2 Attagene TRANS M32 internal marker reporter
# Outline: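 HepG2 cells transiently transfected with multiple GAL4-UAS reporter transcription units, dosed for 24 hours; reporter mRNA quantified by RT-PCR, 6-FAM primer extension, HpaI digestion and capillary electrophoresis. Gain-of-signal fitted versus DMSO baseline; internal background-control marker.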
# [4] = target: Transcriptional activator Myb (Homo sapiens) (UniProt P10242); assay: ATG_Myb_CIS: Attagene CIS-FACTORIAL HepG2 Assay for human Myeloblastosis (Myb) Proto-Oncogene Transcription Factor (AID 2282986); details: HepG2 Attagene CIS-FACTORIAL Myb reporter transcription; actives raise or lower the signal
# Chain of Transcriptional activator Myb (Homo sapiens) (P10242 whole entry, looked up): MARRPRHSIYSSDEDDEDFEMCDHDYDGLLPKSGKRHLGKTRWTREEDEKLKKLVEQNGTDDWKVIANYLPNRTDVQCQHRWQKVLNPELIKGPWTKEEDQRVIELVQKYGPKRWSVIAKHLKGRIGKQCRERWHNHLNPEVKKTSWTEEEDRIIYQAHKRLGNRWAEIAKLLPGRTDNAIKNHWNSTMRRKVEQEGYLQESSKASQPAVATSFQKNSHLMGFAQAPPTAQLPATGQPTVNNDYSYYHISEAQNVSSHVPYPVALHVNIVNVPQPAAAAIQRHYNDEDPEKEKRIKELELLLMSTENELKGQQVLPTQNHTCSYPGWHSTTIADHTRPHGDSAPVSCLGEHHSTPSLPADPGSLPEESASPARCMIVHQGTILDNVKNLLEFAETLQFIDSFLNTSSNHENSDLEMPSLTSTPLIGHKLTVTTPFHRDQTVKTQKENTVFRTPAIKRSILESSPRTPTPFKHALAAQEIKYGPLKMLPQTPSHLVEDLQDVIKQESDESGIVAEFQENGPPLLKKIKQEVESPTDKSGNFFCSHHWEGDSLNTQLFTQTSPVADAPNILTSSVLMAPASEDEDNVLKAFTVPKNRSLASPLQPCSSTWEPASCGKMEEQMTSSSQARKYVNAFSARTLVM
# Outline: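 HepG2, transient MRTU transfection (cis-element promoters, endogenous TF activity), 24 h compound exposure. Readout: reporter mRNA via RT-PCR, 6-FAM labeling, HpaI digest, capillary electrophoresis. Gain/loss fit vs DMSO.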
# [5] = target: Nuclear respiratory factor 1 (Homo sapiens) (UniProt Q16656); assay: ATG_NRF1_CIS: Attagene CIS-FACTORIAL HepG2 Assay for human Nuclear Respiratory Factor 1 (NRF1) Orphan Gene (AID 2282987); details: HepG2 NRF1 cis-element reporter, Attagene multiplex; actives raise or lower the signal
# Chain of Nuclear respiratory factor 1 (Homo sapiens) (Q16656 whole entry, looked up): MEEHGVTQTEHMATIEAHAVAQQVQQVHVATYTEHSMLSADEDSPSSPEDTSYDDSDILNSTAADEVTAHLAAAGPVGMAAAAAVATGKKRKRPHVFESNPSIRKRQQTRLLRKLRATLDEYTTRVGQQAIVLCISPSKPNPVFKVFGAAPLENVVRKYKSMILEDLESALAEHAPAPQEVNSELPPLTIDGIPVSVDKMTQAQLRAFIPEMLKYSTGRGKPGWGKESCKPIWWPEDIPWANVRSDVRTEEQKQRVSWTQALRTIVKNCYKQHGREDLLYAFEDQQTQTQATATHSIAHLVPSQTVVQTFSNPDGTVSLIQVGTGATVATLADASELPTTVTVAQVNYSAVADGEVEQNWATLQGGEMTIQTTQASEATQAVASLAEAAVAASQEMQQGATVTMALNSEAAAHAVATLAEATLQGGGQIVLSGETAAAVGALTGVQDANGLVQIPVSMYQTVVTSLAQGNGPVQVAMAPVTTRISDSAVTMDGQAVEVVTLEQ
# Outline: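 Endogenous NRF1-driven reporter transcription measured in transiently transfected human HepG2 liver cells. Readout: reporter mRNA by RT-PCR and capillary electrophoresis with fluorescence detection, 24 h post-dosing. Gain or loss of signal fitted relative to DMSO baseline.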
# [6] = target: Myc proto-oncogene protein (Homo sapiens) (UniProt P01106); assay: ATG_Myc_CIS: Attagene CIS-FACTORIAL HepG2 Assay for human Myelocytomatosis (Myc) Proto-Oncogene Transcription Factor (AID 2282990); details: HepG2, Attagene cis-reporter transcription factor activity; actives raise or lower the signal
# Chain of Myc proto-oncogene protein (Homo sapiens) (P01106 whole entry, looked up): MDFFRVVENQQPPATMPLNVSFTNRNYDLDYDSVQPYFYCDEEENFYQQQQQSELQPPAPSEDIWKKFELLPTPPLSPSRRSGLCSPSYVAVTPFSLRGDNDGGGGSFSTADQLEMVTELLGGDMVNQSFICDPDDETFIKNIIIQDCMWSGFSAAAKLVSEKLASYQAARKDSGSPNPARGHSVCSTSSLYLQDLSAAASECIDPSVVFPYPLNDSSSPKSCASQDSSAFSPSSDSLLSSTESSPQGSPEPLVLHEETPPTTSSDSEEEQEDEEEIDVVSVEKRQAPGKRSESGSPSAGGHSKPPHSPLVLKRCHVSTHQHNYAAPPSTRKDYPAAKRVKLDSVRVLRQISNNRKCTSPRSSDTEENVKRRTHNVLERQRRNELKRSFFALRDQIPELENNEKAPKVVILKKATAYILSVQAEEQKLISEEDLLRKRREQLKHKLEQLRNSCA
# Outline: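 Multiplexed cis-reporter transcription in HepG2 cells after 24 h chemical treatment. Reporter mRNA measured by RT-PCR and capillary electrophoresis fluorescence; activity fitted bidirectionally against DMSO control.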
# [7] = ATG_NF_kB_CIS: Attagene CIS-FACTORIAL HepG2 Assay for human Nuclear Factor Kappa B (NF-kB) (AID 2282991); details: HepG2 Attagene cis-factorial NF-kB reporter mRNA; actives raise or lower the signal
# Outline: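 Read-out: reporter transcript levels quantified by RT-PCR plus capillary electrophoresis of 6-FAM-labelled, HpaI-cut fragments. Transfected HepG2 cells, 24 h compound exposure, endogenous NF-kB-driven cis element; gain or loss scored versus DMSO.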
# [8] = ATG_NRF2_ARE_CIS: Attagene CIS-FACTORIAL HepG2 Assay for human Nuclear Factor Erythroid 2 Related Factor 2 (NFR2) response to Antioxidant Response Elements (ARE) (AID 2282992); details: HepG2 Attagene ARE/NRF2 reporter, transcription factor activity; actives raise or lower the signal
# Outline: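 Transient MRTU transfection of HepG2; 24 h compound exposure; TriZol RNA, RT with oligo(dT), PCR, 6-FAM primer extension, HpaI cut, CE. Bidirectional fit vs DMSO.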
# [9] = ATG_Oct_MLP_CIS: Attagene CIS-FACTORIAL HepG2 Assay for human Octamer-Binding Transcription Factor (Oct) (AID 2282993); details: HepG2 Attagene cis-factorial Oct reporter, mRNA; actives raise or lower the signal
# Outline: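 HepG2 cells transiently transfected with cis-element-driven reporter transcription units (endogenous TF activity); 24 h compound exposure. Reporter mRNA quantified by RT-PCR, 6-FAM labelling, HpaI digestion and capillary electrophoresis; bidirectional fit versus DMSO baseline.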
# [10] = target: Cellular tumor antigen p53 (Homo sapiens) (UniProt P04637); assay: ATG_p53_CIS: Attagene CIS-FACTORIAL HepG2 Assay for human p53 Transcription Factor (AID 2282994); details: HepG2 p53 cis-element reporter, Attagene mRNA; actives raise or lower the signal
# Chain of Cellular tumor antigen p53 (Homo sapiens) (P04637 whole entry, looked up): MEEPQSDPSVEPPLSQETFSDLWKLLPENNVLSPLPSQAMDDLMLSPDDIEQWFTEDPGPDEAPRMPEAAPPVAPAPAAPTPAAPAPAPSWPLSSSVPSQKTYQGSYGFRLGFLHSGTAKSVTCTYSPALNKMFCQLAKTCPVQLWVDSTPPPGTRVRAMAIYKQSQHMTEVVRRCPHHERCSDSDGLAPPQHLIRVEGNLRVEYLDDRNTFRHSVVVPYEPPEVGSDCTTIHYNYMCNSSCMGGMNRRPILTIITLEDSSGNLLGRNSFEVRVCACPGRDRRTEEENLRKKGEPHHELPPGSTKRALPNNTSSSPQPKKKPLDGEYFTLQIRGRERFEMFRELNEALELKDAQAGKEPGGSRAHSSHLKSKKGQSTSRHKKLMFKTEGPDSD
# Outline: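 HepG2, transient MRTU transfection (cis promoter elements, endogenous TFs); 24 h dosing; RNA isolation, RT-PCR, 6-FAM primer extension, HpaI digest, CE fluorescence; bidirectional fit vs DMSO.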
# [11] = BSK_3C_TissueFactor: BioMAP Diversity Plus: 3C Assay for Tissue Factor Biomarker Activity (AID 2282997); details: BioMAP 3C HUVEC, tissue factor biomarker readout; actives raise or lower the signal
# Outline: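 Human vascular primary cells (umbilical vein endothelium) received test chemical; Tissue Factor was determined by ELISA at 24 h, and both gain and loss of signal versus DMSO were fitted.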
# [12] = BSK_3C_uPAR: BioMAP Diversity Plus: 3C Assay for Urokinase-type plasminogen activator receptor (uPAR) Biomarker Activity (AID 2282998); details: BioMAP 3C HUVEC, uPAR biomarker ELISA; actives raise or lower the signal
# Outline: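 Primary human umbilical vein endothelial cells, 3C system; surface uPAR measured by ELISA 24 h after dosing. Cytotoxicity via SRB total protein in parallel cultures; bidirectional fit against DMSO.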
# [13] = BSK_3C_VCAM1: BioMAP Diversity Plus: 3C Assay for Vascular cell adhesion molecule 1 (VCAM1) Biomarker Activity (AID 2282999); details: BioMAP 3C HUVEC, VCAM1 ELISA, cytokine-stimulated; actives raise or lower the signal
# Outline: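 Human umbilical vein endothelial cells were dosed with compound for 24 h, after which cell-surface VCAM-1 was quantified by ELISA. Bidirectional curve fitting used DMSO as negative control and activity baseline.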
# [14] = BSK_4H_Eotaxin3: BioMAP Diversity Plus: 4H Assay for Eotaxin 3 Biomarker Activity (AID 2283000); details: primary human endothelial cells (HUVEC); actives raise or lower the signal;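 as to outcome: CCL26 protein level quantified by ELISA in parallel with SRB cytotoxicity check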
# Outline: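 Readout is Eotaxin-3 (CCL26) level by ELISA in primary human umbilical vein endothelial cells harvested 24 h after chemical exposure; activity fitted in both directions against DMSO control.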
# [15] = target: Bile acid receptor (Homo sapiens) (UniProt Q96RI1); assay: ATG_FXR_TRANS: Attagene TRANS-FACTORIAL HepG2 Assay for Farnesoid X Receptor (FXR) (AID 2282979; active = hit-call score of the fitted dose curve at least 0.9, where 1 is the maximum;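 also: hits raise reporter mRNA above DMSO so AC50 marks FXR activation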); details: HepG2 Attagene TRANS FXR-GAL4 reporter transcription
# Chain of Bile acid receptor (Homo sapiens) (Q96RI1 whole entry, looked up, the tested form may be a part): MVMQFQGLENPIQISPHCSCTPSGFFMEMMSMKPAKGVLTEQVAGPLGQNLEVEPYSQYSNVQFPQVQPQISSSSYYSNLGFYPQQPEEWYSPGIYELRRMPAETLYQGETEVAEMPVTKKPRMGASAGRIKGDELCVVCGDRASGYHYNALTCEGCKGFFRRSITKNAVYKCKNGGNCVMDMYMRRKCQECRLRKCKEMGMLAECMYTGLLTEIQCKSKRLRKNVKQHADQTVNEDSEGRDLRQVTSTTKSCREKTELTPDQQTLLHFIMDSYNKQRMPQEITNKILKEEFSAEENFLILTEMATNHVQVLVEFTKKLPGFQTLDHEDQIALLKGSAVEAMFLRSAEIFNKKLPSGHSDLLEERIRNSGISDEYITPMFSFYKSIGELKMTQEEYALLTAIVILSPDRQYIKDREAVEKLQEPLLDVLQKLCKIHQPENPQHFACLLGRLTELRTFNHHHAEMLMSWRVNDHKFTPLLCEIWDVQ
# Outline: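 Read-out: fluorescent reporter transcripts quantified by capillary electrophoresis after RT-PCR of total RNA. Source cells were HepG2 transiently carrying chimeric NR-GAL4 plus GAL4-UAS reporter units, dosed 24 h. Activity fitted upward relative to DMSO baseline.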
# [16] = ATG_NFI_CIS: Attagene CIS-FACTORIAL HepG2 Assay for human Nuclear Factor I (NFI) (AID 2282989); details: HepG2 cis-regulatory reporter, NFI response element transcription; actives raise or lower the signal
# Outline: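 Endogenous TF activity in HepG2 cells transiently transfected with cis-element-driven multiplexed reporter units, read 24 h after dosing. Reporter mRNA quantified by RT-PCR, 6-FAM labelling, HpaI digestion and capillary electrophoresis; bidirectional fit versus DMSO.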
# [17] = target: Hepatocyte nuclear factor 4-alpha (Homo sapiens) (UniProt P41235); assay: ATG_HNF4a_TRANS: Attagene TRANS-FACTORIAL HepG2 Assay for human Hepatocyte Nuclear Factor 4 alpha (HNF4a) (AID 2282982; active = hit-call score of the fitted dose curve at least 0.9, where 1 is the maximum); details: HepG2 HNF4a transactivation reporter, mRNA readout
# Chain of Hepatocyte nuclear factor 4-alpha (Homo sapiens) (P41235 whole entry, looked up, the tested form may be a part): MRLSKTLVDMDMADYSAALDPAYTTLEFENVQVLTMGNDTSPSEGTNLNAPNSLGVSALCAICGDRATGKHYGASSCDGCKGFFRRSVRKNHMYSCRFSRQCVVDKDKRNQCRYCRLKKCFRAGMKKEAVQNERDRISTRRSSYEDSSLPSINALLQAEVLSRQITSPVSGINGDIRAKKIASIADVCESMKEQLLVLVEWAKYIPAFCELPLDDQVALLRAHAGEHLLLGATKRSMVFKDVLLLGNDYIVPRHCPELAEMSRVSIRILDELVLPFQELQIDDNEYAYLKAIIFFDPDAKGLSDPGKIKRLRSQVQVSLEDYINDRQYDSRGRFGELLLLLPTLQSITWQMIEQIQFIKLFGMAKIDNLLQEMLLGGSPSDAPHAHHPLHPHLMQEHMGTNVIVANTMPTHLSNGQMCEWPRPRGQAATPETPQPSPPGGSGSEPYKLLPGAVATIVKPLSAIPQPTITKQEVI
# Outline: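 HepG2 cells transiently transfected with multiplexed GAL4-UAS reporter units responsive to chimeric NR-GAL4 proteins; compound exposure 24 h. Reporter mRNA quantified by RT-PCR, 6-FAM labelling, HpaI digestion and capillary electrophoresis; gain of signal versus DMSO baseline.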
structure (smiles),measurement,setting,value
Oc1cc2ccccc2c2ccccc12,outcome,[1],inactive
same,AC50,[2],50.8 µM (active)
same,outcome,[2],inactive
same,outcome,[3],inactive
same,outcome,[4],inactive
same,outcome,[5],inactive
same,outcome,[6],inactive
same,outcome,[7],inactive
same,outcome,[8],inactive
same,outcome,[9],inactive
same,outcome,[10],inactive
same,AC50,[11],8.37 µM (active)
same,AC50,[12],11.2 µM (active)
same,AC50,[13],8.07 µM (active)
same,AC50,[14],7.88 µM (active)
COC(=O)CCCCC(=O)OC,outcome,[1],inactive
same,outcome,[15],inactive
same,outcome,[2],inactive
same,outcome,[3],inactive
same,outcome,[4],inactive
same,outcome,[5],inactive
same,outcome,[16],inactive
same,outcome,[6],inactive
same,outcome,[8],inactive
same,outcome,[9],inactive
same,outcome,[10],inactive
same,outcome,[11],inactive
same,outcome,[12],inactive
same,outcome,[13],inactive
same,outcome,[14],inactive
OC1CCCCC1,outcome,[17],inactive
same,outcome,[2],inactive
same,outcome,[3],inactive
same,outcome,[4],inactive
same,outcome,[5],inactive
same,outcome,[16],inactive
same,outcome,[6],inactive
same,outcome,[8],inactive
same,outcome,[9],inactive
same,outcome,[10],inactive
same,outcome,[11],inactive
same,outcome,[12],inactive
same,outcome,[13],inactive
same,outcome,[14],inactive
c1ccc2c(c1)ccc1ccccc12,outcome,[1],inactive
same,outcome,[15],inactive
same,outcome,[2],inactive
same,outcome,[3],inactive
same,outcome,[4],inactive
same,outcome,[5],inactive
same,outcome,[16],inactive
same,outcome,[6],inactive
same,outcome,[7],inactive
same,outcome,[8],inactive
same,outcome,[9],inactive
same,outcome,[10],inactive
same,AC50,[11],3.97 µM (active)
same,outcome,[12],inactive
same,outcome,[13],inactive
same,outcome,[14],inactive
CCOC(=O)CC(O)(CC(=O)OCC)C(=O)OCC,outcome,[1],inactive
same,outcome,[17],inactive
same,outcome,[2],inactive
same,outcome,[3],inactive
same,outcome,[4],inactive
same,outcome,[5],inactive
same,outcome,[16],inactive
same,outcome,[6],inactive
same,outcome,[7],inactive
same,outcome,[8],inactive
same,outcome,[9],inactive
same,outcome,[10],inactive
same,outcome,[11],inactive
same,outcome,[12],inactive
same,outcome,[13],inactive
same,outcome,[14],inactive
O=[N+]([O-])c1ccc(O)cc1,outcome,[17],inactive
same,outcome,[2],inactive
same,outcome,[4],inactive
same,outcome,[5],inactive
same,outcome,[6],inactive
same,outcome,[7],inactive
same,outcome,[8],inactive
same,outcome,[9],inactive
same,outcome,[10],inactive
same,outcome,[11],inactive
same,outcome,[12],inactive
same,outcome,[13],inactive
same,outcome,[14],inactive
